# Experimental data: the supplement of paper PMC8728848
# This excerpt belongs to a sample that is enriched for the strongest signals.
# B1: GH98CBM51-1 (Streptococcus pneumoniae) (protein)
# chain: MTYLSDMDWSSATHGDIDKTKTVQKDAPFTTGNKGEHTKISLLTSDDKVKYFDKGIGTVADSPSVISYDISGQGFEKFETYIGIDQSANSSRSDHAVVDRIEIEIDGKVVYSSSVTNPEGFRYNTQAQFISVTIPQNAKKISLKSFAGEHTWGDEVVFADAKLIKTVST
# What was measured:
# Assay in all cases: glycan array binding signal (z-score within array); higher = stronger binding
# Conditions in all cases: glycan notation: IUPAC condensed, linker removed
# [1] = molecular target: Fuc(a1-2)Gal(b1-3)GalNAc(b1-3)Gal
# Method in brief: (§1)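 Negative Z-scores can be read as non-binding. The Z-score is calculated within each array and then averaged across arrays of one protein sequence at different concentrations or buffers and across linkers. Arrays, 3228 in all, were curated from the Consortium for Functional Glycomics database and kept only where the protein sequence was available.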
# [2] = molecular target: Fuc(a1-2)Gal(b1-3)[Fuc(a1-4)]GlcNAc(b1-3)[Gal(b1-4)GlcNAc(b1-6)]Gal(b1-4)Glc
# Method in brief: as §1
# Fuc(a1-2)Gal(b1-4)GlcNAc = molecular target: Fuc(a1-2)Gal(b1-4)GlcNAc
# Method in brief: as §1
# [3] = molecular target: Fuc(a1-2)Gal(b1-4)GlcNAc(b1-3)GalNAc
# Method in brief: as §1
# [4] = molecular target: Fuc(a1-2)Gal(b1-4)GlcNAc6S
# Method in brief: as §1
# Fuc(a1-2)Gal6S(b1-4)Glc = molecular target: Fuc(a1-2)Gal6S(b1-4)Glc
# Method in brief: as §1
# Fuc(a1-2)[Gal(a1-3)]Gal = molecular target: Fuc(a1-2)[Gal(a1-3)]Gal
# Method in brief: as §1
# [5] = molecular target: Fuc(a1-2)[Gal(a1-3)]Gal(b1-4)GlcNAc
# Method in brief: as §1
# [6] = molecular target: Fuc(a1-2)[Gal(a1-3)]Gal(b1-4)GlcNAc(b1-2)Man(a1-3)[Fuc(a1-2)[Gal(a1-3)]Gal(b1-4)GlcNAc(b1-2)Man(a1-6)]Man(b1-4)GlcNAc(b1-4)GlcNAc
# Method in brief: as §1
# [7] = molecular target: Fuc(a1-2)[GalNAc(a1-3)]Gal(b1-3)GlcNAc(b1-2)Man(a1-3)[Fuc(a1-2)[GalNAc(a1-3)]Gal(b1-3)GlcNAc(b1-2)Man(a1-6)]Man(b1-4)GlcNAc(b1-4)GlcNAc
# Method in brief: as §1
# [8] = molecular target: Fuc(a1-2)[GalNAc(a1-3)]Gal(b1-4)GlcNAc
# Method in brief: as §1
# [9] = molecular target: Fuc(a1-2)[GalNAc(a1-3)]Gal(b1-4)GlcNAc(b1-2)Man(a1-3)[Fuc(a1-2)[GalNAc(a1-3)]Gal(b1-4)GlcNAc(b1-2)Man(a1-6)]Man(b1-4)GlcNAc(b1-4)GlcNAc
# Method in brief: as §1
# [10] = molecular target: Fuc(a1-2)[GalNAc(a1-3)]Gal(b1-4)GlcNAc(b1-3)Gal(b1-4)GlcNAc
# Method in brief: as §1
# [11] = molecular target: Fuc(a1-2)[GalNAc(a1-3)]Gal(b1-4)GlcNAc(b1-3)Gal(b1-4)GlcNAc(b1-3)Gal(b1-4)GlcNAc
# Method in brief: as §1
# [12] = molecular target: Fuc(a1-3)[Gal(b1-4)]GlcNAc
# Method in brief: as §1
# Fuc(b1-3)GlcNAc = molecular target: Fuc(b1-3)GlcNAc
# Method in brief: as §1
# [13] = molecular target: Gal(a1-3)Gal(b1-3)GlcNAc(b1-2)Man(a1-3)[Gal(a1-3)Gal(b1-3)GlcNAc(b1-2)Man(a1-6)]Man(b1-4)GlcNAc(b1-4)GlcNAc
# Method in brief: as §1
# [14] = molecular target: Gal(a1-3)Gal(b1-4)GlcNAc(b1-3)GalNAc
# Method in brief: as §1
# [15] = molecular target: Gal(a1-3)Gal(b1-4)[Fuc(a1-3)]GlcNAc
# Method in brief: as §1
# Gal(a1-6)Glc = molecular target: Gal(a1-6)Glc
# Method in brief: as §1
# Gal(b1-3)Gal = molecular target: Gal(b1-3)Gal
# Method in brief: as §1
# [16] = molecular target: Gal(b1-3)GalNAc(b1-3)Gal(a1-4)Gal(b1-4)Glc
# Method in brief: as §1
# Gal(b1-3)GlcNAc = molecular target: Gal(b1-3)GlcNAc
# Method in brief: as §1
# [17] = molecular target: Gal(b1-4)GlcNAc(a1-6)Gal(b1-4)GlcNAc
# Method in brief: as §1
# [18] = molecular target: GlcNAc(a1-3)Gal(b1-4)GlcNAc
# Method in brief: as §1
# [19] = molecular target: GlcNAc(a1-4)Gal(b1-3)GlcNAc
# Method in brief: as §1
# [20] = molecular target: GlcNAc(b1-4)GlcNAc(b1-4)GlcNAc(b1-4)GlcNAc(b1-4)GlcNAc(b1-4)GlcNAc
# Method in brief: as §1
# Kdn(a2-3)Gal(b1-4)Glc = molecular target: Kdn(a2-3)Gal(b1-4)Glc
# Method in brief: as §1
# [21] = molecular target: Neu5Ac(a2-3)Gal(b1-3)GlcNAc6S
# Method in brief: as §1
# [22] = molecular target: Neu5Ac(a2-3)Gal(b1-3)[Fuc(a1-4)]GlcNAc(b1-3)Gal(b1-3)[Fuc(a1-4)]GlcNAc
# Method in brief: as §1
# [23] = molecular target: Neu5Ac(a2-3)Gal(b1-4)GlcNAc(b1-3)Gal(b1-4)[Fuc(a1-3)]GlcNAc
# Method in brief: as §1
# [24] = molecular target: Neu5Ac(a2-3)Gal(b1-4)[Fuc(a1-3)]GlcNAc
# Method in brief: as §1
# [25] = molecular target: Neu5Ac(a2-3)Gal(b1-4)[Fuc(a1-3)]GlcNAc6S
# Method in brief: as §1
# [26] = molecular target: Neu5Ac(a2-3)[GalNAc(b1-4)]Gal(b1-4)Glc
# Method in brief: as §1
# [27] = molecular target: Neu5Ac(a2-6)GlcNAc(b1-4)GlcNAc(b1-4)GlcNAc
# Method in brief: as §1
# [28] = molecular target: Neu5Ac(a2-8)Neu5Ac(a2-8)Neu5Ac(a2-8)Neu5Ac(a2-3)[GalNAc(b1-4)]Gal(b1-4)Glc
# Method in brief: as §1
# [29] = molecular target: Neu5Gc(a2-3)Gal(b1-4)[Fuc(a1-3)]GlcNAc
# Method in brief: as §1
binder,measurement,setting,value
B1,glycan array binding signal (z-score),[1],-0.187
same,glycan array binding signal (z-score),[2],-0.19
same,glycan array binding signal (z-score),Fuc(a1-2)Gal(b1-4)GlcNAc,-0.191
same,glycan array binding signal (z-score),[3],-0.194
same,glycan array binding signal (z-score),[4],-0.194
same,glycan array binding signal (z-score),Fuc(a1-2)Gal6S(b1-4)Glc,-0.185
same,glycan array binding signal (z-score),Fuc(a1-2)[Gal(a1-3)]Gal,5.96
same,glycan array binding signal (z-score),[5],5.12
same,glycan array binding signal (z-score),[6],8.05
same,glycan array binding signal (z-score),[7],-0.122
same,glycan array binding signal (z-score),[8],5.07
same,glycan array binding signal (z-score),[9],5.04
same,glycan array binding signal (z-score),[10],5.55
same,glycan array binding signal (z-score),[11],4.91
same,glycan array binding signal (z-score),[12],-0.192
same,glycan array binding signal (z-score),Fuc(b1-3)GlcNAc,-0.193
same,glycan array binding signal (z-score),[13],-0.171
same,glycan array binding signal (z-score),[14],-0.191
same,glycan array binding signal (z-score),[15],-0.186
same,glycan array binding signal (z-score),Gal(a1-6)Glc,-0.186
same,glycan array binding signal (z-score),Gal(b1-3)Gal,-0.181
same,glycan array binding signal (z-score),[16],-0.191
same,glycan array binding signal (z-score),Gal(b1-3)GlcNAc,-0.188
same,glycan array binding signal (z-score),[17],-0.186
same,glycan array binding signal (z-score),[18],-0.193
same,glycan array binding signal (z-score),[19],-0.189
same,glycan array binding signal (z-score),[20],-0.195
same,glycan array binding signal (z-score),Kdn(a2-3)Gal(b1-4)Glc,-0.191
same,glycan array binding signal (z-score),[21],-0.196
same,glycan array binding signal (z-score),[22],-0.184
same,glycan array binding signal (z-score),[23],-0.191
same,glycan array binding signal (z-score),[24],-0.191
same,glycan array binding signal (z-score),[25],-0.182
same,glycan array binding signal (z-score),[26],-0.196
same,glycan array binding signal (z-score),[27],-0.193
same,glycan array binding signal (z-score),[28],-0.184
same,glycan array binding signal (z-score),[29],-0.182
